# Source: PubChem BioAssay
# E-sel TNF inh: blocks E-selectin expression induced by TNF alpha; HUVEC TNFa-induced E-selectin immunofluorescence, high content; inhibition, % at 2 µM; 0.71% of 120,000 active; AID 1246;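 active means inhibition above the batch mean plus 3 SD, and confirmed as a hit on visual image review, cut at about 43% in these data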;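 further: 0% = TNF-stimulated DMSO wells and 100% = unstimulated control wells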
# CYP2C19 act: activators of human cytochrome P450 2C19. recombinant CYP2C19, luciferin-H EGE luminescence; stronger effect = higher value; 0 = fully inhibited enzyme, 1 = untreated enzyme. activation factor at 5 µM. 96,000 tested, under 10 active;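 active means activation factor of at least 2 at 5 µM in the primary screen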;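 further: 0 = wells with 2.5 mM tranylcypromine and 1 = vehicle-only wells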
# CYP2C9 act: CYP2C9 (human) activation. P11712. recombinant CYP2C9, luciferin-H conversion, luminescence; stronger effect = higher value; factor 1 = untreated enzyme, 0 = blocked. activation factor at 5 µM. 1.4% of 96,000 active;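 active means activation factor of 2 or more for CYP2C9 at a 5 µM dose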;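 further: 0 = sulfaphenazole-blocked wells and 1 = vehicle-only wells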
# Target sequence (P11712 whole entry, looked up): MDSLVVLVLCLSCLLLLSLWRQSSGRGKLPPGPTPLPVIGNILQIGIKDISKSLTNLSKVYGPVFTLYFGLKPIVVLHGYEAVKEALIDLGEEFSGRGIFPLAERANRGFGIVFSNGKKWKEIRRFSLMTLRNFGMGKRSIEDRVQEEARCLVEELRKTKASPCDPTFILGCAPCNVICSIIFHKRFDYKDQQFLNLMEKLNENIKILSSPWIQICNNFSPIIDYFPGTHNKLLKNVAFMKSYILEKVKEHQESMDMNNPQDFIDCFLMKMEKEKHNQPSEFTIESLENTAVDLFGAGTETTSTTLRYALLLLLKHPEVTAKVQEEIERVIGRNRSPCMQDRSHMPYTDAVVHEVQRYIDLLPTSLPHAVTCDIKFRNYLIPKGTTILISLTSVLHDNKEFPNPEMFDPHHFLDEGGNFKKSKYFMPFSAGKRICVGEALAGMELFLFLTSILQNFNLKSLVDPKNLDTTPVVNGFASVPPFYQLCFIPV
# CYP2C19 inhib: human CYP2C19 inhibition; P33261; CYP2C19 Supersomes, luciferin-H EGE luminescence, 30 min; inhibition, % at 5 µM; 21% of 96,000 active; AID 778;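 active means CYP2C19 inhibition above a set limit at 5 µM in the primary screen, cut at about 50% in these data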;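 further: plate controls were negative control wells for no effect and 2.5 mM tranylcypromine positive control for full effect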
# CYP2C9 inh: blocks human cytochrome P450 2C9 | P11712 | CYP2C9 Supersomes, luciferin-H conversion, luminescence | inhibition, % at 5 µM | 20% of 96,000 active;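 active means blocking of liver enzyme CYP2C9 beyond about 50% at 5 µM, limit read from the data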
# F-actin modifier: modifiers of cytoskeleton assembly; inhibition, % at 2 µM; 0.18% of 91,000 active; AID 836; HUVEC TNFa F-actin phalloidin imaging, high content;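 active means inhibition above the batch mean plus 3 SD and confirmed as a hit by visual image inspection, cut at about 30% in these data, passing the limit was not always enough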
# Starred values were filed as active, the others as inactive; x = no result given. Hits are enriched below; roughly 22% of the tested compounds scored in any of these assays.
SMILES,E-sel TNF inh,CYP2C19 act,CYP2C9 act,CYP2C19 inhib,CYP2C9 inh,F-actin modifier
CCOc1ccccc1NC(=O)COC(=O)c1cccc(-c2ccc(OC(C)=O)cc2)c1,4.9,x,x,x,x,x
CCCn1c(SCC(=O)Nc2sc(C)c(C)c2C#N)nnc1C(C)C,-2.9,0.2,0.8,75.3*,22.1,7.2
COC(=O)c1ccc(C(=O)OC)c(NC(=O)COC(=O)C2CC2C)c1 (stereo not given),-13.5,0.2,0.2,77.7*,79.7*,12.6
Cc1nc2ccc(S(=O)(=O)NC(C(=O)NCc3ccc4c(c3)OCO4)C(C)C)cc2s1 (stereo not given),x,0.5,0.7,51.0*,31.1,9.9
COc1cc2nc(SCc3ccc(C(F)(F)F)cc3)n(Cc3cccs3)c(=N)c2cc1OC,-22.1,1.1,0.9,-11.0,6.0,-11.6
CCOC(CNC(=O)c1ccc2nc(N3CCC(C)CC3)sc2c1)OCC,5.3,0.8,0.9,17.9,6.2,-15.9
COc1ccc(S(=O)(=O)NCCSc2ccc(C)cc2)cc1OC,-26.1,0.2,1.2,81.5*,-24.9,16.4
CCCCCn1c(CN2CCN(Cc3ccccc3)CC2)nc2c1c(=O)n(C)c(=O)n2C,99.8*,x,x,x,x,-5.8
CCCNc1[nH]c(=O)n(C)c(=O)c1N=O,-6.2,1.1,1.1,-5.5,-5.1,-6.5
COc1cc(CNCCc2ccc(S(N)(=O)=O)cc2)ccc1OCc1ccc(Cl)cc1,-10.3,0.5,0.6,53.1*,36.2,7.2
CCOC(=O)c1ccc(NC2c3ccccc3C(=O)N2c2cccnc2)cc1 (stereo not given),0.1,0.1,0.2,88.1*,75.2*,x
CCOC(=O)C1=C(C)NC(=O)NC1c1ccc(Br)s1 (stereo not given),13.0,0.2,0.6,78.2*,36.8,-8.7
CCc1ccc(Oc2cc(C)nc(N)n2)cc1,14.3,x,x,x,x,0.7
COc1ccc(-c2c(C)[nH]n3c(=O)c(Cc4ccccc4)c(C)nc23)cc1,-17.3,x,x,x,x,x
O=C(O)Cn1nc(C(F)(F)F)c2c1CCC2,8.6,0.8,1.2,20.8,-19.8,3.4
Nc1ncnc2nc(SCc3ccc(Cl)cc3Cl)[nH]c12,-9.5,0.3,0.4,67.0*,58.9*,9.4
O=C1NCCCC2c3c(cc(Br)c(O)c3Br)OC12N1CCCCC1 (stereo not given),0.6,0,0.6,97.4*,44.5,15.8
CCOC(=O)c1ccc2c(c1)NC(=O)C(N1CCN(c3ccc(OC)cc3)CC1)S2 (stereo not given),-20.5,1.1,1,-13.7,0.8,x
CCOc1ccccc1C1CC(=O)Nc2cc3c(cc21)OCCO3 (stereo not given),x,0.5,0.3,54.2*,68.7*,-11.4
O=C(CSc1nc(-c2ccco2)cc(C(F)(F)F)n1)NCCCn1ccnc1,x,0.1,0,91.3*,95.8*,3.5
Cc1nn(-c2ccccc2)c2c1C(O)n1c(nc3ccccc31)S2 (stereo not given),-35.7,0.3,0.4,70.4*,57.6*,x
CCCNC(=O)c1cnc(Sc2ncc(C(F)(F)F)cc2Cl)n1C,14.4,0.8,0.3,23.8,70.9*,-2.6
COc1ccccc1-c1nnc(NC(=O)c2ccc(S(=O)(=O)N(C)C)cc2)o1,x,1,1.2,2.3,-15.2,x
CCCc1[nH]nc2c1C(CCC)C(C#N)=C(N)O2 (stereo not given),-27.3,0.4,0.9,61.7*,6.5,-28.6
Cc1ccccc1COc1ccc(/C(O)=C2/C(=O)C(=O)N(CCCn3ccnc3)C2c2ccco2)cc1 (stereo not given),x,0.2,0,75.3*,95.4*,x
SMILES,E-sel TNF inh,CYP2C19 act,CYP2C9 act,CYP2C19 inhib,CYP2C9 inh,F-actin modifier
C=CCN(CC(=O)NCc1ccccc1)C(=O)c1csnn1,-4.9,0.3,0.9,72.7*,9.6,9.6
CCCC(=O)NC(C)c1nc2ccccc2n1C(C)C (stereo not given),-19.3,0.9,0.9,9.0,5.9,x
C=CCSC1=C(C#N)C(c2ccccc2OCC)C(C#N)C(=O)N1 (stereo not given),1.5,0.4,0.5,55.3*,53.7*,-24.9
C#CCOC(=O)c1ccc(-n2cncn2)nc1,0.6,0.2,0.7,81.8*,33.0,14.9
COC(=O)c1cccc(NS(=O)(=O)c2ccc(OC)c(OC)c2)c1C,18.1,0.8,0.6,18.8,43.3,3.2
CC(=O)N(c1ccccc1)c1nc(C)cc(C)c1C#N,11.0,x,x,x,x,11.0
O=C(/C=C/c1ccccc1)N1CCN(c2ccccn2)CC1,-40.0,0.5,0.5,47.5,52.9*,-0.6
CCCCc1ccc(NC(=O)OC)cc1,x,0.5,0.4,49.1,64.7*,x
CCOc1cc(CNCCSc2nnnn2C)cc(Br)c1OCc1ccccc1F,-52.8,0.2,0.6,83.8*,36.6,-4.0
Cn1c(SCC(=O)c2ccccc2)nnc1C1CC1,16.2,0.5,1,50.0*,0.3,-20.8
Cc1cc(C)cc(NC(=O)CN(Cc2ccccc2)S(C)(=O)=O)c1,12.3,x,x,x,x,22.4
Cc1ccc(C2=Nc3ccccc3NC(C)(c3ccc(C)o3)C2)o1 (stereo not given),-7.0,0.1,0.3,94.8*,68.7*,-22.0
COc1ccccc1NC(=O)Cc1nn(C)c(=O)c2ccccc12,3.4,0.7,0.8,30.6,20.6,15.3
CNC(=O)c1sc(-c2ccccc2)nc1C,-2.8,0.8,1.1,16.3,-8.9,-12.7
CCOC(=O)c1c(C2CC2)csc1NC(=O)COC(=O)c1cc(OC)c(OC)cc1[N+](=O)[O-],-6.0,x,x,x,x,x
CC(=O)c1ccc(NC(=O)CCn2c(=O)oc3ccccc32)cc1,x,0.7,0.8,30.6,23.4,11.1
CCn1cnc2cc(NCc3ccc(C)cc3)ccc21,-38.9,0.3,0.9,74.9*,11.6,13.3
CCn1c(CSc2nc3ccccc3s2)nc2ccccc21,15.1,0,1.3,97.7*,-26.6,-4.2
CCOc1ccccc1C1C(C#N)=C(SCC(=O)OC)NC(=O)C1C(=O)OC (stereo not given),13.2,0.3,0.7,70.1*,25.9,1.3
O=C1C2CCCN2C(c2cccs2)N1c1ccc(Cl)cc1 (stereo not given),x,0.8,0.8,22.1,17.6,-1.1
CCCCOc1ccc(CNn2c(C)nc3ccccc3c2=O)cc1,-3.9,0.1,0.3,91.4*,66.9*,2.8
CCc1ccc2nc(SCC(=O)N(CC)CC)c(C#N)cc2c1,-13.5,0.9,0.8,8.6,21.6,6.1
COc1ccc(NC(=O)C(NC(C)=O)C(=O)NCc2ccc(F)cc2)cc1 (stereo not given),12.4,0.5,0.9,53.8*,14.9,-11.8
CCOc1ccc(OCCSc2nc3ccccc3c(=O)[nH]2)cc1,2.7,1,1,-4.0,1.0,x
CN(C)CC1(c2ccccc2)CCCC1,-5.9,1.1,0.7,-7.8,33.0,x
COc1ccc(C2SCC(=O)N2CCCN(C)C)cc1 (stereo not given),21.4,1.2,1,-17.9,2.7,x
CNc1cccccc1=S,15.8,1,0.9,-0.2,11.0,-1.9
CC(C)c1ccc(S(=O)(=O)N2CCN(CCC(=O)Nc3ccc(N(C)C)cc3)CC2)cc1,3.4,0.8,0.5,24.0,48.2,-3.4
